{
  "source": "PubChem BioAssay (Tox21)",
  "note": "Values joined by “and” are separate entries in the source; they are usually repeats but may differ in a detail not shown here. Equal entries are not always repeated. Records with an inconclusive call do not appear. Where a call stands in place of a potency, no number is given. The source holds several records for some structures; these can differ, active in one and inactive in another. Active and inactive are the calls of the source. Calls come from the whole dose curve; as a rule, active = well fitted cell-killing curve with a large enough effect in the repeat runs; inconclusive = weak or mixed curves, or effect the other way; inactive = flat fitted curve, though single readings scatter. Potency is the fitted concentration of half-maximal effect.",
  "data": [
    {"assay": "qHTS assay to identify small molecule that activate the aryl hydrocarbon receptor (AhR) signaling pathway - cell viability counter screen (AID 743086); note: nearly all actives have a fitted effect of over 45% in size", "details": "HepG2-AhR-luc viability, CellTiter-Fluor, 24 h; series mostly up to 70.3 µM", "source_text": "U.S. Tox21 Program National Center for Advancing Translational Sciences [NCATS] NIH Chemical Genomics Center [NCGC] U.S. Environmental Protection Agency [EPA] National Institutes of Environmental Health Sciences [NIEHS] National Toxicology Program [NTP] U.S. Food and Drug Administration [FDA] Tox21 Assay overview: The Aryl hydrocarbon Receptor (AhR), a member of the family of basic helix-loop-helix transcription factors, is crucial to adaptive responses to environmental changes. AhR mediates cellular responses to environmental pollutants such as aromatic hydrocarbons through induction of phase I and II enzymes but also interacts with other nuclear receptor signaling pathways A cell based HepG2-AhR-luc assay (HG2L7.5c1 cell line, developed by Dr. Michael S. Denison, University of California at Davis) was used to assess the activation of AhR. HepG2 (human hepatocellular carcinoma) cells were stably transfected with an Ah receptor-responsive firefly luciferase reporter gene plasmid containing 20 dioxin responsive elements and luciferase reporter gene. Increased luciferase activity can be used to identify the compounds that induce AhR activation. The cytotoxicity of the compounds screened against the HepG2-AhR-luc cell line was tested in parallel by measuring the cell viability using CellTiter-Fluor assay in the same wells.\nTox21 Assay Protocol Summary: 4000 cells in 5 uL/well were dispensed into white wall/solid bottom 1536-well plates using a Multidrop Combi (Thermo Fisher Scientific Inc., Waltham, MA) dispenser. After the assay plates were incubated at 37C for 5 h, 23 nL of compound or DMSO vehicle was transferred to the assay plates by a pintool station (Kalypsys, San Diego, CA). The plates were incubated at 37C for 24 hr. For cell viability measurement, 1 ul/well of CellTiter-Fluor reagent (Promega, Madison, WI) was added into the assay plates using a Flying Reagent Dispenser (FRD) (Aurora Discovery, CA),and then the assay plates were incubated at 37C for 30 min. The fluorescence intensity in the plates was measured using a ViewLux plate reader (PerkinElmer, Shelton, CT), followed by the addition of 4 uL of ONE-Glo Luciferase Assay reagent (Promega) using an FRD (Aurora Discovery). After the assay plates were incubated at room temperature for 30 min, luminescence intensity was measured using a ViewLux plate reader (Perkin Elmer).", "values": [
      {"smiles": "CC(C)OC=O", "Potency": "inactive"},
      {"smiles": "c1ccc(Nc2ccccc2)cc1", "Potency": "inactive"},
      {"smiles": "OC1CCCCCCCCCCC1", "Potency": "inactive"},
      {"smiles": "Cc1cccc([N+](=O)[O-])c1C", "Potency": "inactive"},
      {"smiles": "Nc1ccc(S(=O)(=O)Nc2cnc3ccccc3n2)cc1", "Potency": "inactive"},
      {"smiles": "CN(C)CCC=C1c2ccccc2CCc2ccccc21", "Potency": "48.6 µM (active)"},
      {"smiles": "c1ccc2sc(SSN3CCOCC3)nc2c1", "Potency": "inactive"},
      {"smiles": "OC[C@H]1O[C@@H]2O[C@H]3[C@H](O)[C@@H](O)[C@@H](O[C@H]4[C@H](O)[C@@H](O)[C@@H](O[C@H]5[C@H](O)[C@@H](O)[C@@H](O[C@H]6[C@H](O)[C@@H](O)[C@@H](O[C@H]7[C@H](O)[C@@H](O)[C@@H](O[C@H]8[C@H](O)[C@@H](O)[C@@H](O[C@H]1[C@H](O)[C@H]2O)O[C@@H]8CO)O[C@@H]7CO)O[C@@H]6CO)O[C@@H]5CO)O[C@@H]4CO)O[C@@H]3CO", "Potency": "inactive"},
      {"smiles": "c1ccc2c(c1)Oc1ccccc1S2", "Potency": "inactive"},
      {"smiles": "Cc1ccc2c(n1)Oc1ccc(C(C)C(=O)OCC(=O)N(C)C)cc1C2", "note": "(stereo not given)", "Potency": "inactive"},
      {"smiles": "O=C(c1ccccc1)c1ccc(O)cc1O", "Potency": "inactive"},
      {"smiles": "c1ccc2cc(Nc3ccc(Nc4ccc5ccccc5c4)cc3)ccc2c1", "Potency": "inactive"},
      {"smiles": "CCCCC(CC)COP(=O)(OCC(CC)CCCC)OCC(CC)CCCC", "note": "(stereo not given)", "Potency": "inactive"},
      {"smiles": "O=C(/C=C/C=C/c1ccc2c(c1)OCO2)N1CCCCC1", "Potency": "inactive"},
      {"smiles": "CCCc1c(OCCCCc2nn[nH]n2)ccc(C(C)=O)c1O", "Potency": "inactive"},
      {"smiles": "CN1C(C(=O)Nc2ccccn2)=C(O)c2ccccc2S1(=O)=O", "Potency": "inactive"},
      {"smiles": "O=Cc1ccccc1O", "Potency": "inactive"},
      {"smiles": "COc1c(Cl)c(Cl)c(Cl)c(Cl)c1Cl", "Potency": "inactive"},
      {"smiles": "Oc1ccc(O)cc1", "Potency": "inactive"},
      {"smiles": "CC(=O)C1(C)CC2=C(CCCC2(C)C)CC1C", "note": "(stereo not given)", "Potency": "inactive"},
      {"smiles": "CNCCCC12CCC(c3ccccc31)c1ccccc12", "Potency": "inactive and 61.1 µM (active)"},
      {"smiles": "C[Si](C)(C)O[Si](C)(C)C", "Potency": "inactive"},
      {"smiles": "CCCCC(CC)COC(=O)c1ccc(N(C)C)cc1", "note": "(stereo not given)", "Potency": "inactive"},
      {"smiles": "Cc1ccc(C(=O)c2cc(O)c(O)c([N+](=O)[O-])c2)cc1", "Potency": "inactive"},
      {"smiles": "O=C(OCc1ccccc1)c1ccccc1O", "Potency": "inactive"},
      {"smiles": "COC(C)COC(C)COC(C)CO", "note": "(stereo not given)", "Potency": "inactive"},
      {"smiles": "CN(C)C(=N)N=C(N)N", "Potency": "inactive"},
      {"smiles": "O=C1OC2(c3cc(Br)c(O)c(Br)c3Oc3c2cc(Br)c(O)c3Br)c2c(Cl)c(Cl)c(Cl)c(Cl)c21", "Potency": "9.7 µM (active) and 5.88 µM (active)"},
      {"smiles": "CC1=CC2C3CC(C=C3C)C2C1", "note": "(stereo not given)", "Potency": "inactive"},
      {"smiles": "C[C@]12CC[C@H]3[C@@H](CCC4=CC(=O)CC[C@@]43C)[C@@H]1CC[C@@H]2C(=O)CO", "Potency": "inactive"},
      {"smiles": "O=C(COc1ccc(Cl)cc1)N1CCN(Cc2ccc3c(c2)OCO3)CC1", "Potency": "inactive"},
      {"smiles": "CC(C(=O)O)c1cccc(C(=O)c2ccccc2)c1", "note": "(stereo not given)", "Potency": "inactive"},
      {"smiles": "COC(=O)CCC(=O)OC", "Potency": "inactive"},
      {"smiles": "CC(=O)Oc1ccccc1C(=O)Nc1ncc([N+](=O)[O-])s1", "Potency": "inactive and 17.6 µM (active)"},
      {"smiles": "CC(=O)CC/C=C(\\C)CCC=C(C)C", "Potency": "inactive"},
      {"smiles": "CC(=O)c1ccccn1", "Potency": "inactive"},
      {"smiles": "Cc1[nH]c(=O)c(C#N)cc1-c1ccncc1", "Potency": "inactive"},
      {"smiles": "Cc1c(C(N)=O)cc([N+](=O)[O-])cc1[N+](=O)[O-]", "Potency": "inactive"},
      {"smiles": "CCCCCCCCCC(=O)OC", "Potency": "inactive"},
      {"smiles": "CC(C)OB(OC(C)C)OC(C)C", "Potency": "inactive"}
    ]}
  ]
}
